# Screening data: PubChem, National Center for Advancing Translational Sciences (NCATS)
# This is a sample that favours compounds with a hit; in the whole collection about 21% have one here.
# Pf growth 48h = P. falciparum growth inhibition at 48 hours (one generation) | P. falciparum luciferase growth in erythrocytes, 48 h | Potency, µM (doses to about 28.7 µM), for the others: at the highest dose activity change, negative = inhibition, actives largely listed as inhibitors | 310,000 compounds, 5.9% hits | AID 504832; also: potency is read from the fitted curve at half-maximal effect; % is scaled to controls: 0 for no effect and ±100 for the full control effect
#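 In quantitative HTS format, infected erythrocytes bearing luciferase-reporter parasites were treated for a single generation at 37 C. Luminescence after adding detection reagent served as the growth measure.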
# CHX counter = affects cycloheximide protein synthesis inhibition readout, counter-screen. cell reporter, cycloheximide protein synthesis inhibition counterscreen. max response, %. 300,000 compounds, 12% hits; in the data active = max response mostly above about 13%, no sharp cut-off; inactive = mostly below about 14%; also: read at 38.3 µM for the half of the compounds with a filed dose; 0% is about no effect
# NS1 function inh = blocks influenza NS1 protein function. Potency, µM (doses to about 46.1 µM), without a hit: at the top dose activity, positive = more growth. 270,000 compounds, 0.4% hits. AID 2326; calls by dose curve; also: potency is read from the fitted curve at half-maximal effect; actives are rising curves; nearly all actives have a fitted effect of over 50% in size
#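 A cell-based growth assay was used: compounds that relieve NS1-induced slow growth of budding yeast raise OD600. Assay medium was yeast nitrogen base with ammonium sulphate and -URA supplement, pH 6.0, with 2% galactose.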
# Shiga inhibitor = Shiga toxin inhibition; Vero cells, Shiga toxin protein synthesis inhibition reporter; inhibition, % at 38.7 µM; 290,000 compounds, 9.2% hits; AID 2315; in the data active = inhibition mostly above about 28%, no sharp cut-off; inactive = mostly below about 43%; also: 0% is about no effect
# Pf growth 96h = P. falciparum growth inhibition at 96 hour, primary screen for plastid delayed-death inhibitors; P. falciparum luciferase reporter growth, 96 h; 320,000 compounds, 6.9% hits; Potency, µM (top dose mostly 28.7 µM), for inactives: at the highest dose activity change, negative = inhibition, most hits filed as inhibitors; also: potency is read from the fitted curve at half-maximal effect; % is scaled to controls: 0 for no effect and ±100 for the full control effect
#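 Readout is luminescence from an integrated firefly luciferase in P. falciparum. Red cells, 2% hematocrit and 0.05% parasitemia final, were cultured with compound through two parasite generations (96 hours) at 37 C, 5% CO2.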
# Numbers without * were called inactive; i = inactive; ? = inconclusive; . = not tested or not shown; [ ] = dose if it differs, or a comment. Unless noted, calls follow the shape of the dose curve; as a rule, active = well fitted inhibition curve with a large enough effect; inconclusive = small, poorly fitted or top-dose-only effect, or another doubt; inactive = no such curve, though single readings can be large or run the other way.
SMILES,Pf growth 48h,CHX counter,NS1 function inh,Shiga inhibitor,Pf growth 96h
Nc1sc2c(c1C(=O)NC1CCS(=O)(=O)C1)CCC2 (stereo not drawn),0.4%,1.9,3.6%,-9.2,.
COc1ccc(OC)c(C(=O)NC(CC(N)=O)c2ccc(NC(C)C)c([N+](=O)[O-])c2)c1 (stereo not drawn),-6.1%,1.8,10.5%,1.2,0.0%
COc1ccccc1N(C(=O)c1snc(C(N)=O)c1N)C(C(=O)NC1CCCC1)c1ccc(N(C)C)cc1 (stereo not drawn),13.1µM*,-4.9,10.3%,-1.8,5.1%
CCCN1CC=C2C(C#N)=C(N)C(C#N)(C#N)C(c3cccc(OC)c3OC)C2C1 (stereo not drawn),?,12.6,10.2%,-3.3,.
CCc1cccc(NC(=O)CSc2nc3ccccc3nc2N2CCCCC2)c1,.,16.8,.,14.2,.
Clc1ccc(OCCSc2ncccn2)c2ccccc12,14.9%,38.6*,-4.2%,90.9*,14.1%
COc1cc(C(=O)NCc2cn3cccc(C)c3n2)cc(OC)c1OC,.,-3.9,-31.4%,-4.3,-15.9%
CC1Cc2nc(SCC(=O)NCc3ccco3)n(Cc3ccccc3)c(=O)c2S1 (stereo not drawn),?,17.0,-86.0%,35.9*,?
COc1ccccc1-c1n[nH]c(=S)n1-c1ccccc1,90.4%,19.7*,-3.8%,14.5,13.1µM*
Cc1ccccc1Oc1cc(-n2ncc(Cl)c(Cl)c2=O)ncn1,?,14.2*,-60.8%,22.6,-28.9%
Cc1ccc(CN2CCN(Cc3ccc4c(c3)OCCO4)CC2CCO)cc1 (stereo not drawn),-11.1%,-1.8,-3.1%,-10.3,?
O=C(/C=C/c1ccc(Cl)cc1)N1CCN(c2ncccn2)CC1,.,-5.1,13.9%,-2.2,-7.2%
N/C(=N\OC(=O)c1cccc(Br)c1)c1ccccc1,61.7%,26.6*,-4.1%,59.4*,41.3%
COC(=O)c1ccc(N=c2sc(C(=O)OC)cc(=O)n2C)cc1,34.8%,-2.4,-19.7%,-3.1,-16.7%
CCN1CCc2c(sc(NC(=S)NC(=O)c3ccco3)c2C(N)=O)C1,-9.2%,13.9*,-5.5%,16.2,31.4%
Cc1cccc(NC(=O)c2cc(-c3cc(C)cc(C)c3O)n[nH]2)c1,?,13.1*,2.9%,39.5*,?
Nc1nonc1C(=O)NCCNC(=O)c1ccc(Cl)cc1,24.5%,-5.1,1.5%,5.1,?
Cc1ccc(CNc2nc(C)cs2)cc1,160.5%,40.3*,-9.0%,74.7*,41.0%
CC(=O)O[C@]12CC[N@+]3(C)CCCC[C@@H]3[C-]1Nc1ccccc12,.,.,-5.6%,.,.
COc1ccc(CN(C(=O)c2snc(C(N)=O)c2N)C(C(=O)NC2CCCC2)c2ccc(OC)cc2)cc1 (stereo not drawn),?,-5.6,7.5%,-5.3,-29.5%
COc1ccc(N(C)S(=O)(=O)c2cccc(C(=O)Nc3ccc(-n4cnnn4)cc3)c2)cc1,10.4µM*,-2.8,-19.7%,-16.5,?
CN(C)c1ccc(CNc2ncn[nH]2)cc1,41.5%,-3.1,5.0%,15.3,2.7%
COC(=O)COc1ccc(-n2cnnn2)cc1,-11.3%[5.75 µM],-2.6,.,4.3,14.9%
O=C(Nc1ccncc1)c1ccc(-c2ccccc2)cc1,-14.4%,35.6*,.,121.2*,?
NS(=O)(=O)c1ccc(CCNC(=O)CCCCCNc2nc(=S)[nH]c3ccccc23)cc1,-7.2%,-1.0,-3.8%,5.7,2.94µM*
SMILES,Pf growth 48h,CHX counter,NS1 function inh,Shiga inhibitor,Pf growth 96h
S=C(NCCN1CCOCC1)N/N=C/c1cccs1,3.29µM*,-5.1,4.5%,-5.5,2.33µM*
C=CCC(C#Cc1ccc(C)cc1)N(CC)CC (stereo not drawn),.,-2.8,1.5%,-11.1,-26.5%
CCCCN(CC)CCNC(=O)c1cc2c(-c3ccc(Cl)cc3)nn(C)c2s1,0.329µM*,-2.3,-6.9%,-4.0,-0.7%
CC(CN1CCCCC1)NC(=O)c1cc(-c2ccccn2)nc2ccc(Cl)cc12 (stereo not drawn),?,-3.6,4.9%,-5.0,16.3%
OC1(c2ccc(Cl)c(Cl)c2)C[n+]2ccccc2N1Cc1ccccc1 (stereo not drawn),3.7µM*,-0.8,-0.5%,-15.9,?
Cc1[nH]n(-c2ccccc2)c(=O)c1N=Nc1nccs1,.,13.8*,-148.7%,25.6,?
